From PubChem BioAssay AID1159580 (chemical genetic matrix, 2015)
Several values for one entry are separate records, joined by “and”; a condition that tells them apart may be missing. Equal entries are not always repeated. Among all 5,500 compounds or so, about 2,000 (36%) were called active. Not shown: some 18% with an inconclusive outcome. No stated cut-off is given here; in the data, active means normalized growth mostly below about 0.91 (no sharp cut-off); inconclusive means no clear call, values can overlap the other calls; inactive means mostly above about 0.92. Some of the results follow.

Assay: chemical genetic growth profiling, strain panel (AID 1159580);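 further: tested at 20 µM; growth read once vehicle control cultures reached saturation at 30 °C; 1 = growth at the plate median or of vehicle wells; lower values mean less growth of the strain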
Settings: growth OD
[1] = S. cerevisiae deletion strains, locus YHR030C, strain SLT2, active compounds read low
[2] = S. cerevisiae deletion strains, locus YHR079C, strain IRE1, active compounds read low
[3] = S. cerevisiae deletion strains, locus YJL095W, strain BCK1, active compounds read low
[4] = S. cerevisiae deletion strains, locus YJR066W, strain TOR1, active compounds read low
[5] = S. cerevisiae deletion strains, locus YLR113W, strain HOG1, active compounds read low
[6] = S. cerevisiae deletion strains, locus YNL183C, strain NPR1, active compounds read low
[7] = S. cerevisiae deletion strains, locus YOR231W, strain MKK1, active compounds read low
[8] = S. cerevisiae deletion strains, locus YPL256C, strain CLN2, active compounds read low
[9] = S. cerevisiae deletion strains, locus YAL040C, strain CLN3, active compounds read low
[10] = S. cerevisiae deletion strains, locus YCL061C, strain MRC1 (second series), active compounds read low
[11] = S. cerevisiae deletion strains, locus YDR150W, strain NUM1, active compounds read low
[12] = S. cerevisiae deletion strains, locus YDR363W, strain ESC2, active compounds read low
[13] = S. cerevisiae deletion strains, locus YER002W, strain NOP16, active compounds read low
[14] = S. cerevisiae deletion strains, locus YMR263W, strain SAP30, active compounds read low
[15] = S. cerevisiae deletion strains, locus YMR307W, strain GAS1, active compounds read low
[16] = S. cerevisiae deletion strains, locus YNL128W, strain TEP1, active compounds read low
[17] = S. cerevisiae deletion strains, locus YNL153C, strain GIM3, active compounds read low
[18] = S. cerevisiae deletion strains, locus YNL175C, strain NOP13, active compounds read low
[19] = S. cerevisiae deletion strains, locus YNL197C, strain WHI3, active compounds read low
[20] = S. cerevisiae deletion strains, locus YNL224C, strain SQS1, active compounds read low
[21] = S. cerevisiae deletion strains, locus YOR083W, strain WHI5 (second series), active compounds read low
[22] = S. cerevisiae deletion strains, locus YGR229C, strain SMI1, active compounds read low
[23] = S. cerevisiae deletion strains, locus YJR075W, strain HOC1, active compounds read low
[24] = S. cerevisiae deletion strains, locus YPL055C, strain LGE1, active compounds read low
[25] = S. cerevisiae deletion strains, locus YPL241C, strain CIN2, active compounds read low
[26] = S. cerevisiae deletion strains, locus YAL013W, strain DEP1, active compounds read low
[27] = S. cerevisiae deletion strains, locus YNL322C, strain KRE1, active compounds read low

Measured: normalized growth

C[N+]12CC[C@@]34c5ccccc5N5C(=O)CC6OCC=C(C1)[C@H](CC32)[C@@H]6C54 (stereo partly drawn)
inactive: [1] 1.02 | [2] 1 | [3] 0.99 | [4] 0.942 | [5] 0.995 | [6] 0.933 | [7] 0.998 | [8] 0.986

N[C@@H](Cn1cc(I)c(=O)[nH]c1=O)C(=O)O
inactive: [9] 0.979 | [10] 0.992 | [11] 0.988 | [12] 1.01 | [13] 0.979 | [14] 1 | [15] 0.992 | [16] 0.977 | [17] 1.03 | [18] 0.993 | [19] 1 | [20] 0.99 | [21] 0.998

CCCn1c(=O)[nH]c(=O)c2[nH]cnc21
inactive: [9] 1.05 | [10] 1.01 | [12] 1.02 | [13] 0.999 | [22] 1 | [23] 1 | [18] 1.01 | [19] 1.01 | [20] 1 | [21] 1 | [24] 1.02 | [25] 1.01

O=c1[nH]c(=O)n([C@H]2C[C@H](O)[C@@H](CO)O2)cc1/C=C/Br
inactive: [26] 1.02 | [9] 0.98 | [10] 1 | [11] 0.994 | [12] 1.03 | [13] 0.977 | [14] 0.998 | [15] 1.01 | [16] 0.944 | [17] 0.999 | [18] 0.964 | [19] 0.936 | [20] 0.994 | [27] 0.999 | [21] 0.999 | [24] 0.998 | [25] 0.99

COc1ccc(CCCOc2cc(CCn3ccnc3)ccc2OC)cc1
inactive: [13] 1.03

CCN(CCCCOC(=O)c1ccc(OC)c(OC)c1)C(C)Cc1ccc(OC)cc1 (stereo not drawn)
inactive: [26] 0.982 | S. cerevisiae deletion strains, locus YBR021W, strain FUR4, active compounds read low 0.989 | S. cerevisiae deletion strains, locus YBR229C, strain ROT2, active compounds read low 0.95 | S. cerevisiae deletion strains, locus YCL029C, strain bik1, active compounds read low 0.99 | S. cerevisiae deletion strains, locus YDL035C, strain GPR1, active compounds read low 0.972 | S. cerevisiae deletion strains, locus YDL074C, strain BRE1, active compounds read low 0.987 | S. cerevisiae deletion strains, locus YDL101C, strain DUN1, active compounds read low 0.988 | S. cerevisiae deletion strains, locus YDL134C, strain PPH21, active compounds read low 0.988 | S. cerevisiae deletion strains, locus YDL185W, strain tfp1, active compounds read low 0.991 | S. cerevisiae deletion strains, locus YDL192W, strain arf1, active compounds read low 0.982 | S. cerevisiae deletion strains, locus YDR101C, strain arx1, active compounds read low 0.995 | [11] 0.96 | S. cerevisiae deletion strains, locus YDR162C, strain NBP2, active compounds read low 0.977 | S. cerevisiae deletion strains, locus YDR318W, strain mcm21, active compounds read low 0.999 | S. cerevisiae deletion strains, locus YDR388W, active compounds read low 0.998 | S. cerevisiae deletion strains, locus YDR502C, strain sam2, active compounds read low 0.98 | S. cerevisiae deletion strains, locus YEL061C, strain CIN8, active compounds read low 0.979 | S. cerevisiae deletion strains, locus YER110C, active compounds read low 0.963 | S. cerevisiae deletion strains, locus YER155C, strain BEM2, active compounds read low 0.999 | S. cerevisiae deletion strains, locus YER167W, strain BCK2, active compounds read low 0.989 | S. cerevisiae deletion strains, locus YGL078C, strain dbp3, active compounds read low 0.997 | S. cerevisiae deletion strains, locus YGL086W, strain mad1, active compounds read low 0.965 | S. cerevisiae deletion strains, locus YGL248W, strain PDE1, active compounds read low 0.98 | S. cerevisiae deletion strains, locus YGR078C, strain PAC10, active compounds read low 0.995 | S. cerevisiae deletion strains, locus YGR135W, strain pre9, active compounds read low 1.02 | [22] 0.978 | S. cerevisiae deletion strains, locus YGR252W, strain gcn5, active compounds read low 0.937 | [1] 0.989 and 0.965 | S. cerevisiae deletion strains, locus YHR079C, strain IRE1 (second series), active compounds read low 0.992 | [2] 0.956 | S. cerevisiae deletion strains, locus YHR094C, strain hxt1, active compounds read low 0.989 | S. cerevisiae deletion strains, locus YHR129C, strain ARP1, active compounds read low 0.993 | S. cerevisiae deletion strains, locus YHR200W, strain rpn10, active compounds read low 0.992 | S. cerevisiae deletion strains, locus YIL066C, strain RNR3, active compounds read low 0.968 | S. cerevisiae deletion strains, locus YIL073C, strain SPO22, active compounds read low 0.986 | S. cerevisiae deletion strains, locus YIL125W, strain kgd1, active compounds read low 0.985 | S. cerevisiae deletion strains, locus YIR030C, strain dcg1, active compounds read low 0.978 | [3] 1.03 and 0.98 | S. cerevisiae deletion strains, locus YJL134W, strain LCB3, active compounds read low 0.979 | S. cerevisiae deletion strains, locus YJL168C, strain set2, active compounds read low 0.995 | S. cerevisiae deletion strains, locus YJL187C, strain SWE1 (second series), active compounds read low 1 | S. cerevisiae deletion strains, locus YJR043C, strain POL32, active compounds read low 1.01 | [4] 0.913 | [23] 0.98 | S. cerevisiae deletion strains, locus YKL009W, strain mrt4, active compounds read low 0.95 | S. cerevisiae deletion strains, locus YKL068W, active compounds read low 0.998 | S. cerevisiae deletion strains, locus YKL085W, strain MDH1 (second series), active compounds read low 0.987 | S. cerevisiae deletion strains, locus YKL085W, strain MDH1, active compounds read low 0.987 | S. cerevisiae deletion strains, locus YKL190W, strain CNB1, active compounds read low 0.99 | S. cerevisiae deletion strains, locus YKR001C, strain vps1, active compounds read low 0.988 | S. cerevisiae deletion strains, locus YLR039C, strain RIC1, active compounds read low 0.983 | S. cerevisiae deletion strains, locus YLR058C, strain SHM2, active compounds read low 0.967 | S. cerevisiae deletion strains, locus YLR102C, strain apc9, active compounds read low 0.993 | [5] 0.956 | S. cerevisiae deletion strains, locus YLR262C, strain YPT6, active compounds read low 0.937 | S. cerevisiae deletion strains, locus YLR268W, strain sec22, active compounds read low 1.07 | S. cerevisiae deletion strains, locus YLR330W, strain CHS5, active compounds read low 0.977 | S. cerevisiae deletion strains, locus YLR342W, strain FKS1 (second series), active compounds read low 0.985 | S. cerevisiae deletion strains, locus YLR371W, strain rom2, active compounds read low 0.972 | S. cerevisiae deletion strains, locus YLR418C, strain cdc73, active compounds read low 0.956 | S. cerevisiae deletion strains, locus YML016C, strain PPZ1, active compounds read low 0.978 | S. cerevisiae deletion strains, locus YML032C, strain rad52, active compounds read low 1 | S. cerevisiae deletion strains, locus YML124C, strain tub3, active compounds read low 0.985 | S. cerevisiae deletion strains, locus YMR078C, strain ctf18, active compounds read low 0.987 | S. cerevisiae deletion strains, locus YMR223W, strain ubp8, active compounds read low 0.971 | [14] 0.978 | [15] 1.01 | S. cerevisiae deletion strains, locus YNL067W, strain RPL9B, active compounds read low 1.01 | [16] 0.968 | [17] 1 | [6] 0.9 | S. cerevisiae deletion strains, locus YNL233W, strain BNI4, active compounds read low 0.996 | S. cerevisiae deletion strains, locus YNL250W, strain rad50, active compounds read low 0.987 | S. cerevisiae deletion strains, locus YNL271C, strain bni1, active compounds read low 0.999 | S. cerevisiae deletion strains, locus YNL298W, strain CLA4, active compounds read low 0.99 | S. cerevisiae deletion strains, locus YNL307C, strain MCK1, active compounds read low 0.983 | [27] 0.982 | S. cerevisiae deletion strains, locus YNR052C, strain pop2, active compounds read low 1.01 | S. cerevisiae deletion strains, locus YOL006C, strain TOP1, active compounds read low 0.966 | S. cerevisiae deletion strains, locus YOL012C, strain htz1 1.08 | S. cerevisiae deletion strains, locus YOL147C, strain pex11, active compounds read low 0.987 | S. cerevisiae deletion strains, locus YOR061W, strain CKA2, active compounds read low 0.974 | S. cerevisiae deletion strains, locus YOR069W, strain VPS5, active compounds read low 0.986 | S. cerevisiae deletion strains, locus YOR136W, strain idh2, active compounds read low 0.981 | S. cerevisiae deletion strains, locus YOR144C, strain elg1, active compounds read low 0.991 | S. cerevisiae deletion strains, locus YOR184W, strain ser1, active compounds read low 0.974 | [7] 0.964 | S. cerevisiae deletion strains, locus YOR316C, strain cot1, active compounds read low 0.992 | [24] 0.963 | [25] 0.989 | [8] 0.961 | S. cerevisiae deletion strains, locus YPR119W, strain clb2, active compounds read low 0.987 | S. cerevisiae deletion strains, locus YPR141C, strain kar3, active compounds read low 0.979 | S. cerevisiae deletion strains, locus YPR163C, strain tif3, active compounds read low 0.992 | S. cerevisiae deletion strains, locus YPR167C, strain met16, active compounds read low 0.997 | S. cerevisiae deletion strains, strain wtn01, active compounds read low 1.01 | S. cerevisiae strains, strain wild type, active compounds read low 0.98
